Only some compounds are listed: those with a hit (about 4.1% of all), similar ones and a draw of the others.
ssDAF12 agonist – activates DAF-12 receptor from parasite S. stercoralis. HEK293 ssDAF-12/GRIP1 lit1-tk-luc reporter, luminescence; % of 3 µM dafachronic acid response. activation, % at 6.8 µM. hit rate 1% among 370,000. AID 652126;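 active means activation above the mean over all tested compounds plus 3 SD, cut at about 0.9% in these data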
hcDAF12 agonist – activators of H. contortus DAF-12 nuclear receptor; activation, % at 6.8 µM; AID 652067; hit rate 1.4% among 370,000; HEK293 hcDAF-12 lit1-tk-luc reporter, luminescence; 0% DMSO, 100% Δ7-dafachronic acid;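 active means activation above the mean of all tested compounds plus 3 SD, cut at about 5.5% in these data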
DAX1 inh-1 – inhibitors of DAX1 repression of SF-1 activated StAR promoter. HEK293T StAR-luciferase reporter, SF-1/DAX-1 repression relief. AID 652010. inhibition, % at 6.8 µM. hit rate 1.1% among 370,000;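 active means inhibition above the mean over all tested compounds plus 3 SD, cut at about 3.6% in these data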;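 further: higher inhibition means more luminescence from relief of DAX-1 repression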
hgDAF12 agonist – agonists of H. glycines DAF-12 nuclear receptor | HEK293 GAL4-hgDAF12 UAS-luciferase reporter, agonist luminescence; normalized to butyrate control | activation, % at 6.8 µM | hit rate 1.8% among 370,000 | AID 687014;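 active means activation above a cutoff set at the mean of all screened compounds plus 3 SD, cut at about 10% in these data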
DAX1 inh-2 – NR0B1 (DAX1) inhibition; inhibition, % at 6.75 µM; P51843; HEK293 Gal4-DAX1 luciferase reporter, luminescence; hit rate 0.99% among 340,000;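 active means inhibition above the mean over all tested compounds plus 3 SD, cut at about 4.2% in these data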;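 further: inhibition shows as a rise in luminescence from relieved DAX1 repression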
DAX1 inh confirm – NR0B1 (human) inhibition, confirmation; shares compounds with DAX1 inh-1; HEK293T StAR-promoter luciferase reporter, SF-1/DAX-1 repression; inhibition, % at 6.8 µM; hit rate 87% among 2,400; AID 652134;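 active means inhibition above the average of every tested compound plus 3 SD, cut at about 3.8% in these data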;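 further: active compounds raise luminescence by relieving repression of the StAR reporter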
SF1 mutant ctr – counter-screen for DAX1 inhibitors: nonselective inhibitors with SF-1 AF2 mutant | shares compounds with DAX1 inh-1 | HEK293 StAR-luciferase, luminescence | inhibition, % at 6.8 µM | hit rate 78% among 2,400 | AID 652136;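 active means inhibition above the mean of all tested compounds plus 3 SD, cut at about 3% in these data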
LXRb hcDAF ctr – activates human LXR-beta, counter-screen for hcDAF-12 agonists; HEK293 Gal4-LXR tk-luc reporter, luminescence, 24 h; normalized: DMSO 0%, positive control 100%; AID 743027; shares compounds with hcDAF12 agonist; activation, % at 6.8 µM; 3,400 tested, under 10 active;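 active means mean percent activation of the reporter above a cutoff set as the average over tested compounds plus their standard deviation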
Target sequence (P55055 whole entry, looked up, the tested form may be a part): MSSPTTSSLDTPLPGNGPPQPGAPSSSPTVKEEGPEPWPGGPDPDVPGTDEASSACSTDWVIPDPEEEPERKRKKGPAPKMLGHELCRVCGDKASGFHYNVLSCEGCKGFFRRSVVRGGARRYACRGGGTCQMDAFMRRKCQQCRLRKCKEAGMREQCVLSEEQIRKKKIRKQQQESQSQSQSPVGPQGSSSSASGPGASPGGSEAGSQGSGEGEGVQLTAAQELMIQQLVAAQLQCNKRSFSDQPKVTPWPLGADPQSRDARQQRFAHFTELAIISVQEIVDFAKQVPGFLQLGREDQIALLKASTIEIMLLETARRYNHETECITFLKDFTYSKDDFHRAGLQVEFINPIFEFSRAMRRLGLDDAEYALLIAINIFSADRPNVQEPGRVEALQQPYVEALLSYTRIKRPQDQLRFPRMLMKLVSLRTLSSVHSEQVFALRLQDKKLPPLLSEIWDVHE
hcDAF12 conf – confirmation of H. contortus DAF-12 agonists. shares compounds with hcDAF12 agonist. HEK293 hcDAF-12 lit1-tk-luc reporter, luminescence; % of Δ7-dafachronic acid response. activation, % at 6.8 µM. hit rate 61% among 3,400. AID 743032;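 active means mean activation across triplicate tests above the threshold derived from the earlier primary screen, cut at about 5.5% in these data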
Of the large screens only hits and unclear results are named; the others gave an inactive call (follow-up assays come after a bar, where shown).

CCc1c(-c2cccc(Br)c2)ncn1CCc1ccccc1OC	none (no result: DAX1 inh-2)
Cc1c(C#N)c(N=CN(C)C)c(C(=O)c2ccccc2)n1-c1ccccc1	none
CC(=O)N[C@@H]1C[C@@H]2O[C@@H](CO)CC[C@@H]2O[C@@H]1CCc1ccc(C#CC2(O)CCCC2)cc1	none (no result: DAX1 inh-2)
N#Cc1cccc(NCC(=O)Nc2ccc3c(c2)OCCO3)c1	ssDAF12 agonist 1.4, hcDAF12 agonist 7.8, DAX1 inh-1 5.2, hgDAF12 agonist 13 | DAX1 inh confirm 11 | SF1 mutant ctr 4.1 | LXRb hcDAF ctr inactive | hcDAF12 conf 7.6
Cc1ccc(C)c(NC(=O)c2ccc3ccccc3n2)c1	ssDAF12 agonist 2.6, hcDAF12 agonist 17, DAX1 inh-1 5.0, hgDAF12 agonist 11 | DAX1 inh confirm 15 | SF1 mutant ctr 10 | LXRb hcDAF ctr inactive | hcDAF12 conf 22
Cc1cc(C)c(NC(=S)NC(=O)c2ccc(-c3ccccc3)cc2)c(C)c1	none
O=C(/C=C/c1cccs1)N1CCc2ccccc21	ssDAF12 agonist 3.6, hcDAF12 agonist 20, DAX1 inh-1 7.3, hgDAF12 agonist 28 | DAX1 inh confirm 19 | SF1 mutant ctr 8.4 | LXRb hcDAF ctr inactive | hcDAF12 conf 21
CC(=O)c1ccc(NC(=S)NCCc2ccc(S(N)(=O)=O)cc2)cc1	none
C(=Cc1c[nH]c2ccccc12)c1ccc2ccccc2n1	ssDAF12 agonist 5.2, hcDAF12 agonist 20, DAX1 inh-1 8.1, hgDAF12 agonist 18 | DAX1 inh confirm 8.0 | SF1 mutant ctr inactive | LXRb hcDAF ctr inactive | hcDAF12 conf 12
CCC(C)c1ccc(NC(=O)CSc2nnc(-c3cccc(C)c3)n2C)cc1 (centres undefined)	none (no result: DAX1 inh-2)
CC1=NN(C(N)=S)C(=O)C1N=Nc1ccc(S(N)(=O)=O)cc1 (centres undefined)	none
COC(=O)c1ccc(NC(=O)Nc2ccc3c(c2)nc(C)n3C)cc1	none
C/C(=N/Nc1ncc(Br)cn1)c1ccc([N+](=O)[O-])cc1	none
COC(=O)c1ccc2nc(-c3ccc4c(c3)OCO4)cn2c1	ssDAF12 agonist 1.7, hcDAF12 agonist 7.1, DAX1 inh-1 10, hgDAF12 agonist 17 | DAX1 inh confirm 8.9 | SF1 mutant ctr inactive | LXRb hcDAF ctr inactive | hcDAF12 conf 6.4
Fc1ccc(-c2cn3cc(C(F)(F)F)cc(Cl)c3n2)cc1	ssDAF12 agonist 3.7, hcDAF12 agonist 19, DAX1 inh-1 6.0, hgDAF12 agonist 12, DAX1 inh-2 4.9 | DAX1 inh confirm 17 | SF1 mutant ctr 8.8 | LXRb hcDAF ctr inactive | hcDAF12 conf 22
Oc1ccc2ccccc2c1CNc1ccc2ccccc2c1	none
O=C1c2ccccc2C(=O)C1c1ccc2ccccc2n1	ssDAF12 agonist 4.4, hcDAF12 agonist 24, DAX1 inh-1 5.8, hgDAF12 agonist 20, DAX1 inh-2 4.2 | DAX1 inh confirm inactive | SF1 mutant ctr inactive | LXRb hcDAF ctr inactive | hcDAF12 conf 21
COc1ccccc1C(=O)Nc1ccc(NC(=O)C2CCCCC2)nc1	none
COc1ccc(-c2nc3ccccc3s2)cc1	hcDAF12 agonist 12, DAX1 inh-1 6.1, hgDAF12 agonist 13 | DAX1 inh confirm 14 | SF1 mutant ctr 3.6 | LXRb hcDAF ctr inactive | hcDAF12 conf 13
Cc1ccc2nc(-c3sc4nc(C)ccc4c3N)[nH]c2c1	ssDAF12 agonist 3.2, hcDAF12 agonist 14, DAX1 inh-1 5.8, hgDAF12 agonist 15 | DAX1 inh confirm 19 | SF1 mutant ctr 13 | LXRb hcDAF ctr inactive | hcDAF12 conf 28
O=C(NCc1ccc(Cl)cc1)c1ccc(CSc2nc3ccncc3[nH]2)cc1	none
